Counter-ions that a name gives are not always drawn. ± gives the standard deviation or the standard deviation of the averaged measurements.
Key:
Details in all cases: 25 µM; exposure: 24-48 hpf
[1] = test system: Danio rerio Tg(wt1b:EGFP) embryo, pronephros; assay: glomerular separation, fold change vs DMSO control; higher = glomeruli further apart (abnormal)
Procedure, shortened: (§1)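 Dechorionated Tg(wt1b:EGFP) zebrafish embryos were treated with 25 μM compound in 0.5% DMSO, in HEPES-buffered E3 with 0.003% PTU, from 24 to 48 hpf at 28.5°C. On maximum projections of dorsal pronephros images, 16 hand-placed reference points in Fiji gave distances and angles, and values more than 2 SD from the feature mean were left out. Results are fold changes over the mean of same-day DMSO-treated embryos.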

[2] = test system: Danio rerio Tg(wt1b:EGFP) embryo, pronephros; assay: glomerular width (mean of left and right), fold change vs DMSO control; higher = wider glomerulus
Procedure, shortened: as §1

[3] = test system: Danio rerio Tg(wt1b:EGFP) embryo, pronephros; assay: fraction of imaged embryos annotated as normal kidney; higher = less nephrotoxic; extreme values may be limits of the assay
Procedure, shortened: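 Zebrafish embryos carrying Tg(wt1b:EGFP) were dechorionated and exposed to 25 μM compound (0.5% DMSO) between 24 and 48 hpf at 28.5°C. Their pronephroi were imaged by widefield fluorescence, and each embryo was classed by hand from maximum projections. The measure is the fraction of embryos per treatment falling in the normal-kidney category.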

[4] = test system: Danio rerio Tg(wt1b:EGFP) embryo, pronephros; assay: pronephric angle neck segment to proximal convoluted tubule (mean of left and right), fold change vs DMSO control; higher = larger pronephric angle
Procedure, shortened: as §1

Structure (SMILES)	glomerular separation [1]	glomerular width [2]	fraction of imaged embryos annotated as normal kidney [3]	pronephric angle neck segment [4]
CN(C)CC/C=C1/c2ccccc2COc2ccc(CC(=O)O)cc21 [Olopatadine hydrochloride]	0.914 ± 0.34	0.97 ± 0.013	0.833	1.03 ± 0.025
CCC[C@H](N[C@@H](C)C(=O)N1[C@H](C(=O)O)C[C@@H]2CCCC[C@@H]21)C(=O)OCC [Perindopril]	0.827 ± 0.34	1.09 ± 0.028	0.917	0.98 ± 0.026
NC1CCN(c2nc3c(cc2F)c(=O)c(C(=O)O)cn3-c2ccc(F)cc2F)C1 (stereo unspecified) [Tosufloxacin hydrochloride]	0.995 ± 0.36	1.07 ± 0.074	0.833	1.038 ± 0.0028
CN[C@@H]1[C@H](O[C@H]2[C@H](O[C@H]3[C@H](O)[C@@H](O)[C@H](NC(=N)N)[C@@H](O)[C@@H]3NC(=N)N)O[C@@H](C)[C@]2(O)CO)O[C@@H](CO)[C@H](O)[C@H]1O [Dihydrostreptomycin sulfate]	0.844 ± 0.18	1.0469 ± 0.00096	0.667	0.975 ± 0.048
CCN(CC)CCc1nc(-c2ccccc2)no1 [Oxalamine citrate salt]	0.929 ± 0.43	0.933 ± 0.016	0.917	0.893 ± 0.035
Nc1c2ccccc2nc2ccccc12 [Aminacrine]	0.947 ± 0.57	1.01 ± 0.055	1	0.996 ± 0.028
O=C(O)COCCN1CCN(C(c2ccccc2)c2ccc(Cl)cc2)CC1 (stereo unspecified) [Cetirizine dihydrochloride]	0.855 ± 0.18	1.09 ± 0.012	1	1.03 ± 0.011
CCCSc1ccc2[nH]c(NC(=O)OC)nc2c1 [Albendazole]	3.72 ± 1.5	0.591 ± 0.025	0	1.97 ± 0.07
CN(C)CCOc1ccc(/C(=C(/CCCl)c2ccccc2)c2ccccc2)cc1 [Toremifene]	0.881 ± 0.39	0.904 ± 0.08	0.917	1.04 ± 0.018
